Source: PubChem (Broad Institute)
This is a sample that favours compounds with a hit; in the whole collection about 7.9% have one here.
PD-1 reverse act = activators reversing PD-1 mediated T-cell inhibition. primary human CD4 T cells, PD-L1 beads, CellTiter-Glo 96 h. activation, % (no concentration beside the values). 29,000 tested, under 10 active; call rule not given here;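 note: 0% = median vehicle wells and 100% = positive control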
Hedgehog inh = Sonic Hedgehog pathway inhibition; Shh-LIGHT2 Gli-luciferase reporter, 30 h; inhibition, % (no concentration beside the values); 2.1% of 22,000 active; AID 2313;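 active = mean inhibition across valid replicates above about 65%, limit read from the data; inconclusive = mean under the limit, yet half or more replicates past it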;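 note: pathway switched on by Shh-conditioned medium diluted 1 in 25 in low serum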
MITF inhib = blocks MITF activity; TRPM1 promoter luciferase, luminescence, 24 h; inhibition, % (concentration not given with the values); AID 2240; 0.28% of 37,000 active; in the data active = inhibition above about 85%; inconclusive = no clear call, values can overlap the other calls; inactive = below about 68%;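 note: human melanocyte line stably carrying TRPM1 promoter luciferase reporter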
NOMO-1 viab = STK33 inhibitor candidate reducing NOMO-1 cell viability | AID 2330 | NOMO-1 AML viability, CellTiter-Glo luminescence, 72 h | inhibition, % (concentration not given with the values) | 7.5% of 37,000 active; in the data active = inhibition above about 80%; inconclusive = no clear call, values can overlap the other calls
Numbers without * were called inactive; ? = inconclusive; . = no result given.

SMILES | PD-1 reverse act | Hedgehog inh | MITF inhib | NOMO-1 viab
CCn1c(SCC(=O)Nc2ccc(Cl)cc2Cl)nnc1-c1cccc(C)c1 | 0 | . | -10 | -13
CCOC(=O)C1CCN(C(=O)N2c3ccccc3Sc3ccccc32)CC1 | 0 | 18 | 5 | 2
CCOc1ccc(NC(=O)c2c(NC(=O)c3ccco3)sc3c2CCCCC3)cc1 | . | . | 22 | 110*
OC(c1nc2ccc(Cl)cc2[nH]1)C(O)c1nc2ccc(Cl)cc2[nH]1 (stereo unspecified) | -1 | . | -4 | 60
Cc1ccc2nc(SCC(=O)NCc3ccccc3)[nH]c2c1 | 2 | . | -8 | 12
N#Cc1c(NC(=O)CSc2ncn[nH]2)sc2c1CCCCC2 | -1 | . | 104* | 39
C[C@H]1CN([C@@H](C)CO)C(=O)Cc2cc(NC(=O)Nc3ccc(C(F)(F)F)cc3)ccc2O[C@H]1CN(C)S(C)(=O)=O | . | . | -9 | 90*
CC(=O)OC(CCCCCCCCCC(C)O)Cc1cc(O)cc(O)c1 (stereo unspecified) | 1 | -30 | 10 | 27
Cc1cccc(-c2nnc(SCC(=O)Nc3ccc(Br)cc3F)o2)c1 | . | . | -58 | 3
Cc1cccc(NC(=O)c2ccc(OC(C)C(=O)Nc3ccccc3C(F)(F)F)cc2)c1C (stereo unspecified) | -3 | . | 46 | 113*
C[C@@H]1CN([C@@H](C)CO)C(=O)Cc2cc(NC(=O)c3ccncc3)ccc2O[C@@H]1CN(C)Cc1ccccc1 | 2 | 1 | -2 | 24
CC1=CC(CC2(C)OC2COc2c3occc3cc3ccc(=O)oc23)OC1=O (stereo unspecified) | 2 | -37 | -27 | -15
CC1=Nc2ccc(Br)cc2C(c2ccccc2)N1CC(=O)NN (stereo unspecified) | -1 | -15 | -3 | 19
O=C(COc1ccccc1[N+](=O)[O-])Nc1ccc(O)c(-c2nc3ccccc3s2)c1 | . | . | 7 | 79
C[C@H]1CN([C@@H](C)CO)C(=O)Cc2cc(NC(=O)Nc3ccc(C(F)(F)F)cc3)ccc2O[C@@H]1CN(C)Cc1ccc(C(=O)O)cc1 | . | -10 | 3 | 0
C[C@H]1CN([C@@H](C)CO)C(=O)Cc2cc(N(C)C)ccc2O[C@H]1CN(C)S(=O)(=O)c1ccc(Cl)cc1 | 0 | -17 | 24 | 115*
CC(C)C(=O)Nc1sc2c(c1C(=O)Nc1cccnc1)CCCC2 | . | . | 1 | -12
C[C@H]1CN([C@@H](C)CO)C(=O)Cc2cc(NC(=O)Nc3ccc(C(F)(F)F)cc3)ccc2O[C@H]1CN(C)S(=O)(=O)c1cccs1 | -4 | 4 | 38 | 128*
C[C@@H]1CN([C@H](C)CO)C(=O)Cc2cc(N(C)C)ccc2O[C@@H]1CN(C)S(=O)(=O)c1cccs1 | . | 69* | 6 | 8
CCN(CC)CCNc1ccc(CO)c2sc3ccccc3c(=O)c12 | . | ? | 20 | 102*
C[C@H]1CN([C@@H](C)CO)C(=O)Cc2cc(N(C)C)ccc2O[C@@H]1CN(C)S(=O)(=O)c1ccc(Cl)cc1 | . | . | 3 | 9
C[C@@H]1CN([C@@H](C)CO)C(=O)c2cc(NS(=O)(=O)c3ccc(Cl)cc3)ccc2O[C@@H]1CN(C)Cc1ccc(C(=O)Nc2ccccc2N)cc1 | -3 | . | 21 | 110*
C=C1C(=O)O[C@@H]2C=C(C)[C@@H]3CC[C@@](C)(O)[C@@H]3C[C@H]12 | 0 | 10 | -1 | 38
COc1ccc(S(=O)(=O)Nc2ccc3c(c2)C(=O)N([C@@H](C)CO)C[C@@H](C)[C@H](CN(C)Cc2ccc(Cl)c(Cl)c2)O3)cc1 | 1 | . | 63 | 118*
Cc1cc(C(=O)Nc2cccc3c2O[C@H](CN(C)Cc2ccc(Oc4ccccc4)cc2)[C@H](C)CN([C@@H](C)CO)C3=O)n(C)n1 | 1 | -20 | -16 | 2
SMILES | PD-1 reverse act | Hedgehog inh | MITF inhib | NOMO-1 viab
CCOC(=O)c1nn(-c2ccc(OC)cc2)c(C(=O)OCC)c1NC(=O)C1CCCCC1 | -2 | 22 | -3 | 48
CC(C)NC(=O)Nc1ccc2c(c1)C(=O)N([C@H](C)CO)C[C@@H](C)[C@@H](CN(C)Cc1ccc(-c3ccccc3)cc1)O2 | 0 | 67* | -5 | 24
CCOC(=O)C1CCCN(S(=O)(=O)c2ccc(Cl)c(Cl)c2OC)C1 (stereo unspecified) | 1 | . | -4 | 10
CNC(=O)CCc1cc2ccccc2[nH]1 | 0 | 1 | 6 | 6
CCN(CC)C(=O)[n+]1ccc(OC)cc1 | -1 | . | 59 | 61
Nc1nc(N(Cc2ccccc2)Cc2ccccc2)nc(C(F)(F)F)n1 | 0 | ? | 20 | 120*
C[C@@H]1CCCCO[C@@H](CN(C)Cc2ccc(C(=O)Nc3ccccc3N)cc2)[C@@H](C)CN([C@H](C)CO)C(=O)c2cc(NC(=O)C3CCCCC3)ccc2O1 | 2 | . | -21 | 123*
C[C@@H]1CN([C@H](C)CO)C(=O)Cc2cc(NS(=O)(=O)c3ccccc3)ccc2O[C@@H]1CN(C)Cc1ccc(-c2ccccc2)cc1 | -3 | 43 | 1 | 104*
O=S(=O)(C1=CC23CCCC2(C=C(S(=O)(=O)c2ccc(Cl)cc2)C3)C1)c1ccc(Cl)cc1 (stereo unspecified) | -1 | . | 9 | -6
C=CC(C)(C)[C@@]12C[C@H]3C(=O)Nc4ccccc4C(=O)N3[C@@H]1Nc1ccccc12 | 2 | -11 | -8 | 92*
CC(=O)c1cccc(NC(=O)CCN2C(=O)c3ccccc3S2(=O)=O)c1 | 2 | . | -7 | -23
Cc1ccc(S(=O)(=O)N(C)C[C@@H]2Oc3c(NS(=O)(=O)c4c(C)noc4C)cccc3C(=O)N([C@H](C)CO)C[C@@H]2C)cc1 | -2 | 42 | -6 | 13
Cc1cc(=O)[nH]c(SCC(=O)c2cc(C(C)(C)C)c(O)c(C(C)(C)C)c2)n1 | . | . | 29 | 17
COC(=O)c1ccccc1NC(=O)C(C)Oc1ccc2c(C)cc(=O)oc2c1 (stereo unspecified) | . | . | 14 | 89*
C[C@H](CO)N1C[C@H](C)[C@@H](CN(C)Cc2ccc(C(F)(F)F)cc2)Oc2c(NC(=O)Nc3ccc(F)cc3)cccc2C1=O | -2 | -41 | 21 | 113*
CCn1c(SCc2nc3ccccc3[nH]2)nc2sc(C)c(C)c2c1=O | -2 | . | 18 | 23
O=C1C(=O)N(CCCn2ccnc2)C(c2cccs2)C1C(=O)c1cc2ccccc2o1 (stereo unspecified) | 1 | . | 1 | 0
C[C@@H]1CN([C@@H](C)CO)C(=O)Cc2cc(N(C)C)ccc2O[C@@H]1CN(C)Cc1ccccc1 | . | 2 | 29 | 122*
O=C1C(=O)N(CCCn2ccnc2)C(c2ccccc2)C1C(=O)c1ccco1 (stereo unspecified) | 4 | . | -5 | -11
Cc1ccc(S(=O)(=O)Nc2ccc3c(c2)C(=O)N([C@@H](C)CO)C[C@H](C)[C@@H](CN(C)Cc2ccc(Oc4ccccc4)cc2)O3)cc1 | -2 | 22 | 10 | 106*
